Data from PubChem BioAssay (NCI).
This is part of a sample that, as a whole, favours compounds with a hit. Of some 83,000 tested, about 20% had one in any assay.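 Plates (96-well) were seeded with cells, treated with compound at one concentration, and incubated for 48 hours before percent growth was determined.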 Active and inactive are the calls of the source. How the source made its calls: active means growth percent below 10; inactive means the rest.

How the values were obtained:
Assay in all cases: NCI-60 one-dose screen, 48 h (100 = growth as untreated, 0 = no growth, -100 = all killed)
Conditions in all cases: 10 µM unless noted
HCT-15 colon = system: HCT-15 colon
HT29 colon = system: HT29 colon
SNB-75 CNS = system: SNB-75 CNS
U251 CNS = system: U251 CNS
PC-3 prostate = system: PC-3 prostate
SK-MEL-5 melanoma = system: SK-MEL-5 melanoma
UACC-62 melanoma = system: UACC-62 melanoma
LOX IMVI melanoma = system: LOX IMVI melanoma
SK-MEL-28 melanoma = system: SK-MEL-28 melanoma
SNB-19 CNS = system: SNB-19 CNS

Measured: growth

CC#CC#Cc1cccc(=O)o1
inactive: HCT-15 colon 36.1% | HT29 colon 45.3% | SNB-75 CNS 82.4% | U251 CNS 75.1% | PC-3 prostate 78.6% | SK-MEL-5 melanoma 70.3% | UACC-62 melanoma 40.8% | LOX IMVI melanoma 61.5% | SK-MEL-28 melanoma 23.9%

O=C(Cc1ccccc1)c1ccc(Cl)cc1
inactive: HCT-15 colon 97.1% | HT29 colon 115% | SNB-75 CNS 95.9% | U251 CNS 99.5% | PC-3 prostate 116% | SK-MEL-5 melanoma 103% | UACC-62 melanoma 93.2% | LOX IMVI melanoma 102% | SK-MEL-28 melanoma 114%

OCC1C2C=CC(C2)C1CO (stereo not given)
inactive: HCT-15 colon 110% | HT29 colon 97.6% | SNB-75 CNS 75.8% | U251 CNS 100% | PC-3 prostate 79.5% | SK-MEL-5 melanoma 130% | UACC-62 melanoma 107% | LOX IMVI melanoma 101% | SK-MEL-28 melanoma 107%

O=C(CNC1C2CC3CC(C2)CC1C3)Sc1nnc2sc3ccccc3n12 (stereo not given)
inactive: HCT-15 colon 105% | HT29 colon 106% | SNB-75 CNS 76.5% | U251 CNS 104% | PC-3 prostate 77.4% | SK-MEL-5 melanoma 93.9% | UACC-62 melanoma 88.2% | LOX IMVI melanoma 94.5% | SK-MEL-28 melanoma 112%

COc1ccc(CCN2CCCn3c2nc2ccccc2c3=O)cc1
inactive: HCT-15 colon 22.2% | HT29 colon 11.8% | SNB-75 CNS 17.5% | U251 CNS 29% | PC-3 prostate 42% | SK-MEL-5 melanoma 15.5% | UACC-62 melanoma 26.5% | LOX IMVI melanoma 15.1% | SK-MEL-28 melanoma 49.6%

CCCCCCCCCCCCCCCC(=O)OCC1OC(n2cnc3c(=S)nc(N)[nH]c32)C(OC(=O)CCCCCCCCCCCCCCC)C1OC(=O)CCCCCCCCCCCCCCC (stereo not given)
inactive: HCT-15 colon 55.1% | HT29 colon 37.7% | SNB-75 CNS 78.2% | U251 CNS 83.7% | PC-3 prostate 78.8% | SK-MEL-5 melanoma 96.7% | UACC-62 melanoma 31.7% | LOX IMVI melanoma 21.7% | SK-MEL-28 melanoma 130%

OCCNCCNc1c2ccccc2nc2ccccc12
inactive: HCT-15 colon 97.2% | HT29 colon 58% | SNB-75 CNS 93.3% | U251 CNS 55.3% | PC-3 prostate 87.5% | SK-MEL-5 melanoma 88.4% | UACC-62 melanoma 66.6% | LOX IMVI melanoma 37.8% | SK-MEL-28 melanoma 114%

CCCCCCCCCc1cc(CN2CCCCC2)c(O)c(CN2CCCCC2)c1
inactive: HCT-15 colon 52.3% | HT29 colon 40.5% | SNB-75 CNS 60.6% | U251 CNS 45.1% | PC-3 prostate 53.7% | SK-MEL-5 melanoma 40% | UACC-62 melanoma 72.9% | LOX IMVI melanoma 48.6% | SK-MEL-28 melanoma 74%

CC1CN(C(C)C)C(=S)N(c2ccccc2)C1=O (stereo not given)
inactive: HCT-15 colon 104% | HT29 colon 104% | SNB-75 CNS 119% | U251 CNS 99.9% | PC-3 prostate 105% | SK-MEL-5 melanoma 98.1% | UACC-62 melanoma 94.4% | LOX IMVI melanoma 93.4% | SK-MEL-28 melanoma 122%

CCN(CC)CC(C)(C)C(=O)/C=C/c1ccccc1
active: LOX IMVI melanoma -2.72%
inactive: HCT-15 colon 21.2% | HT29 colon 49% | SNB-75 CNS 81.6% | U251 CNS 86.4% | PC-3 prostate 69% | SK-MEL-5 melanoma 81.9% | UACC-62 melanoma 39.8% | SK-MEL-28 melanoma 67.8%

CCOC(=S)SCc1ccc(Cl)cc1
inactive: HCT-15 colon 94.8% | HT29 colon 103% | SNB-75 CNS 76.5% | U251 CNS 90.5% | PC-3 prostate 81.7% | SK-MEL-5 melanoma 106% | UACC-62 melanoma 95.5% | LOX IMVI melanoma 99.3% | SK-MEL-28 melanoma 114%

COc1cc(C#N)cc(OC)c1OCCN(CCOc1c(OC)cc(C#N)cc1OC)S(=O)(=O)c1ccc(C)cc1
inactive: HCT-15 colon 108% | HT29 colon 111% | SNB-75 CNS 92.7% | U251 CNS 103% | SK-MEL-5 melanoma 61.8% | LOX IMVI melanoma 93.1% | SK-MEL-28 melanoma 118%

Cc1cc2c(cc1C)NC1=C(N2)OC(c2c3ccccc3cc3ccccc23)C1=O (stereo not given)
inactive: HT29 colon 12.5% | SNB-75 CNS 49.4% | PC-3 prostate 28.2% | SK-MEL-28 melanoma 31.5%
active: HCT-15 colon 0.544% | SK-MEL-5 melanoma -40.6% | UACC-62 melanoma 3.19% | LOX IMVI melanoma -35.4%

S=c1[nH]nc(CSc2ncnc3c2c(-c2ccccc2)cn3-c2ccc(Cl)cc2)o1
inactive: HCT-15 colon 117% | HT29 colon 107% | SNB-19 CNS 94.6% | U251 CNS 93.8% | PC-3 prostate 88.1% | SK-MEL-5 melanoma 104% | UACC-62 melanoma 89.1% | LOX IMVI melanoma 90.2% | SK-MEL-28 melanoma 115%

CCC(=O)Oc1ccc(/C(=C(\C)c2ccccc2)c2ccc(OCCN(CC)CC)cc2)cc1
inactive: HCT-15 colon 54.3% | SNB-19 CNS 87.8% | U251 CNS 71.6% | PC-3 prostate 66.7% | SK-MEL-5 melanoma 74.8% | UACC-62 melanoma 93.4% | LOX IMVI melanoma 87.8% | SK-MEL-28 melanoma 80.3%
active: HT29 colon 7.83%

CCCCOc1ccc(NC(=O)n2nc(NC(C)=O)c3cc(NC(C)=O)ccc32)cc1
inactive: HCT-15 colon 88.9% | HT29 colon 85.5% | SNB-75 CNS 114% | PC-3 prostate 76.6% | SK-MEL-5 melanoma 101% | UACC-62 melanoma 91.8% | LOX IMVI melanoma 98.5% | SK-MEL-28 melanoma 126%

COc1cc2c(c(OC)c1OC)-c1ccc(N=NC(N)=S)c(=O)cc1[C@@H](NC(C)=O)CC2
inactive: HCT-15 colon 76.4% | SNB-19 CNS 27.9% | PC-3 prostate 57.3% | UACC-62 melanoma 17.2% | LOX IMVI melanoma 13.5% | SK-MEL-28 melanoma 53.6%
active: HT29 colon -2.5% | U251 CNS 9.3% | SK-MEL-5 melanoma -33.2%

COc1cc2c(=O)n(CC3CCCCC3)c3c4cc[nH]c4ncc3c2cc1OC
inactive: HCT-15 colon 32.1% | HT29 colon 32% | SNB-19 CNS 57.5% | U251 CNS 30.3% | PC-3 prostate 43.4% | SK-MEL-5 melanoma 39.3% | UACC-62 melanoma 74.4% | LOX IMVI melanoma 12.3% | SK-MEL-28 melanoma 77.8%

O=C1C=CC(=O)N1c1ccc(Cc2ccc(N3C(=O)C=CC3=O)cc2)cc1
inactive: HCT-15 colon 91.1% | HT29 colon 133% | SNB-75 CNS 164% | PC-3 prostate 91.2% | SK-MEL-5 melanoma 96.3% | UACC-62 melanoma 83.7% | LOX IMVI melanoma 96.1% | SK-MEL-28 melanoma 120%

CCCN(CCC)CN(CCC)CCC
inactive: HCT-15 colon 102% | HT29 colon 96.5% | SNB-75 CNS 96% | U251 CNS 98.1% | SK-MEL-5 melanoma 107% | LOX IMVI melanoma 104% | SK-MEL-28 melanoma 106%

COc1cc(NCCCCCN=C(N)NC(N)=NC(C)C)c2ncccc2c1
inactive: HCT-15 colon 110% | HT29 colon 54.2% | SNB-19 CNS 33.2% | U251 CNS 20.5% | PC-3 prostate 32.8% | UACC-62 melanoma 36.8% | SK-MEL-28 melanoma 60.1%
active: SK-MEL-5 melanoma 5.87% | LOX IMVI melanoma 9.91%

CCN(CC)Cc1cc(Nc2c3ccc(Cl)cc3nc3c(C)cccc23)ccc1O
active: HCT-15 colon -45.8% | HT29 colon -41.8% | SNB-75 CNS -99.4% | U251 CNS -62.4% | SK-MEL-5 melanoma -96.5% | UACC-62 melanoma -79.3% | LOX IMVI melanoma -84.9% | SK-MEL-28 melanoma -65.5%

CS(=O)CCCCCN=C=S (stereo not given)
inactive: SNB-19 CNS 28% | PC-3 prostate 32.4% | SK-MEL-5 melanoma 12.1%
active: HCT-15 colon -16.9% | HT29 colon -13.3% | U251 CNS 9.01% | UACC-62 melanoma -8.14% | LOX IMVI melanoma -38.7% | SK-MEL-28 melanoma 6.92%

COc1cccc(NC(=O)c2sc3nc4c(cc3c2N)CN(Cc2ccccc2)CC4)c1
inactive: HCT-15 colon 42.2% | HT29 colon 44.5% | PC-3 prostate 71.1% | SK-MEL-5 melanoma 62.6% | UACC-62 melanoma 35.1% | LOX IMVI melanoma 67.4% | SK-MEL-28 melanoma 76.8%
active: SNB-75 CNS -19.7%

Nc1c(C(=O)Nc2cccc3c2OCCO3)sc2nc3c(cc12)CN(Cc1ccccc1)CC3
inactive: HCT-15 colon 42.5% | HT29 colon 35.3% | SNB-19 CNS 60.4% | U251 CNS 56.9% | PC-3 prostate 55.1% | SK-MEL-5 melanoma 60.8% | UACC-62 melanoma 49.3% | LOX IMVI melanoma 53.2% | SK-MEL-28 melanoma 75.4%

O=C(Nc1cccc2c1C(=O)c1cccc(Nc3cccc4c3C(=O)c3cccc(NC(=O)c5ccccc5)c3C4=O)c1C2=O)c1ccccc1
inactive: HCT-15 colon 110% | HT29 colon 124% | SNB-75 CNS 92.8% | U251 CNS 109% | SK-MEL-5 melanoma 112% | LOX IMVI melanoma 98.1% | SK-MEL-28 melanoma 118%

Cn1c2ccccc2c2c3[nH]c(=O)[nH]c(=O)c3c3c4ccccc4n(C)c3c21
inactive: HCT-15 colon 24.2% | HT29 colon 14.4% | U251 CNS 21.9% | SK-MEL-5 melanoma 29.3% | LOX IMVI melanoma 22.5% | SK-MEL-28 melanoma 27.2%
active: SNB-75 CNS -38.4%

CC(=O)C1=C(O)C=C2Oc3c(C(=O)/C=C/c4c(Cl)cccc4Cl)c(O)c(C)c(O)c3[C@]2(C)C1=O
active: HCT-15 colon -50.4% | HT29 colon -18.5% | SNB-19 CNS -23.7% | U251 CNS -33% | PC-3 prostate -3.69% | SK-MEL-5 melanoma -86.3% | UACC-62 melanoma -69.7% | LOX IMVI melanoma -51.9% | SK-MEL-28 melanoma -60.1%

COc1cccc(-c2nc3sccn3c2-c2ccnc(NCCCNS(=O)(=O)c3ccc(Cl)cc3)c2)c1
inactive: HCT-15 colon 37.8% | HT29 colon 42.6% | SNB-19 CNS 69.4% | U251 CNS 63.5% | PC-3 prostate 26.2% | LOX IMVI melanoma 39.2% | SK-MEL-28 melanoma 69.6%
active: SK-MEL-5 melanoma 1.31% | UACC-62 melanoma 6.77%

C=CCSc1nnc(-c2ccc(C(C)(C)C)cc2)n1-c1cccc(C(F)(F)F)c1
inactive: HCT-15 colon 17.7% | HT29 colon 26.3% | SNB-75 CNS 80.5% | PC-3 prostate 16.6% | UACC-62 melanoma 42.4% | LOX IMVI melanoma 47.1% | SK-MEL-28 melanoma 67.8%
